Bioassay records from PubChem.
SMN2 splice enh = increases expression of the SMN2 splice variant; HEK293 SMN2-luciferase splicing reporter, luminescence, 30-36 h; Potency, µM (doses to about 46.1 µM), for inactives: at the highest dose activity change, positive = activation, usual class: activators; 2.8% of 210,000 active; AID 1458; also: % of control where 0% means no effect; nearly all actives have a fitted effect of over 55% in size
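HEK293 cells carry an SMN2 […]–luciferase reporter in which exon 7 inclusion puts luciferase in frame. Cells were plated 10-12 h before compound addition, then incubated 30-36 h at 37C. ONE-Glo luminescence was read; sodium butyrate at 4.5 mM final served as control.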
Luc counter = counter-screen: inhibitors of Kinase-Glo firefly luciferase; Q27757; Kinase-Glo luciferase, ATP luminescence, 8 min; Potency, µM (series often up to 38.3 µM), for the others: at the top dose activity change, negative = inhibition, hits mostly inhibitors; 0.28% of 200,000 active; AID 1379; also: % is scaled to controls: 0 for no effect and ±100 for the full control effect; nearly all actives have a fitted effect of over 60% in size
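Inhibition of Kinase-Glo luciferase light generation was assessed at 10 uM ATP in pH 7.2 imidazole buffer, with luminescence measured after eight minutes at ambient temperature.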
NPC1 promoter act = NPC1 promoter activation; Huh7 NPC1 promoter luciferase reporter, 24 h; Potency, µM (highest dose often 9.22 µM), for the others: top-dose activation, most hits filed as activators; 2.4% of 320,000 active; also: % of control where 0% means no effect; nearly all actives have a fitted effect of over 60% in size
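Luciferase expression driven by the NPC1 promoter was measured in stably transfected Huh7 cells after a 24 h compound incubation, using a luciferase reagent and a luminescence read.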
FLuc modulator = counter-screen for miR-21 project: firefly luciferase inhibitors or activators. Potency, µM (top dose mostly 57.5 µM), for inactives: top-dose activity change, negative = inhibition, actives largely listed as inhibitors. AID 588342. P08659. 6.9% of 360,000 active. purified FLuc, Km substrates, luminescence inhibition;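 also: plate controls were vehicle for no effect and reference inhibitor for full effect; nearly all actives have a fitted effect of over 55% in size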
Target sequence (P08659 whole entry, looked up): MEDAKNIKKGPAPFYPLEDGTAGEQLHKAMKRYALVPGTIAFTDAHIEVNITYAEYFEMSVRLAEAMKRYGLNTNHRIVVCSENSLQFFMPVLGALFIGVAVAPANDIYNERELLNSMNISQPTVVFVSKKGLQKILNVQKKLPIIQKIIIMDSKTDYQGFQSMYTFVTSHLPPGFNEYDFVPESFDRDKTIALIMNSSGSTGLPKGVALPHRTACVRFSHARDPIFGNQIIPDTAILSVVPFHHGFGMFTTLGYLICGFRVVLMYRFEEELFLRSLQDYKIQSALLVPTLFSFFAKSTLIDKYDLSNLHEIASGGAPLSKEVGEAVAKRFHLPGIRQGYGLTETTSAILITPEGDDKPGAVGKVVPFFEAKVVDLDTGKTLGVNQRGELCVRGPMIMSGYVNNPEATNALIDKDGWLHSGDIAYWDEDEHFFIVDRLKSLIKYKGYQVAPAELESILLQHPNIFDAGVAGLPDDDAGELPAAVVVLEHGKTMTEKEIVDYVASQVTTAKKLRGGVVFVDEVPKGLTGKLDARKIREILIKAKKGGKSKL
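Purified P. pyralis luciferase, 10 nM final, with Km-level 10 uM D-luciferin and 10 uM ATP in 50 mM Tris acetate pH 7.5, 10 mM Mg acetate, 0.01% Tween-20, 0.05% BSA; 6-point qHTS titration about 60 µM downward; luminescence read.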
Rab9 promoter act = activates the Rab9 promoter; AID 485297; Huh7 Rab9 promoter-luciferase reporter, luminescence, 24 h; 2.8% of 320,000 active; Potency, µM (titrated, usually from 9.22 µM), without a hit: top-dose activation, negative = inhibition, hits mostly activators; also: % of control where 0% means no effect; nearly all actives have a fitted effect of over 60% in size
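Huh7 reporter line, Rab9 promoter upstream of luciferase. Compound exposure 24 h at 37 °C in reduced-serum medium with 10% FBS. Read-out: luminescence.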
ELG1 genotoxic = genotoxicity induction in ELG1-luciferase HEK293T cells; 1.3% of 330,000 active; HEK293T ELG1-luciferase reporter, luminescence, 16 h; Potency, µM (doses to about 46 µM), inactives show at the top dose activity change, positive = activation, hits mostly activators; also: % of control where 0% means no effect; nearly all actives have a fitted effect of over 60% in size
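Reporter readout depends on ELG1 protein level, which increases with genetic stress. After 16 hr compound exposure at 37 °C, luciferase activity was quantified using ONE-Glo.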
* = called active by the depositor; ? = inconclusive; / = no result shown; [ ] = another dose, or the depositor's remark. The list is not random: actives were taken first. Their share in the collection is about 7.3%. Calls follow the shape of the dose curve; as a rule, active = well fitted curve in the direction sought with a large enough effect; inconclusive = small, poorly fitted or top-dose-only effect, or another doubt; inactive = no such curve, though single readings can be large; an effect the other way counts as inactive or inconclusive. Potency is read from the fitted curve at half-maximal effect.

SMILES	SMN2 splice enh	Luc counter	NPC1 promoter act	FLuc modulator	Rab9 promoter act	ELG1 genotoxic
CC(=O)Oc1ccc(Cl)cc1/C=C/c1ccc2ccccc2n1	14µM*	-1%	3.2µM*	5.4µM*	?	23%
CCn1c(SCC(=O)c2cc(C)n(-c3ccc(C(=O)OC)cc3)c2C)nnc1-c1cccnc1	-7%	-5%	-1%	15µM*	-4%	-17%
CC(=O)Oc1ccc(/C=C2/SC(=S)N(Cc3ccccc3)C2=O)cc1	/	/	1%	-14%	-1%	-3%
CCn1c(C)csc1=NC(=O)c1ccccc1	-10%	0%	17%	19µM*	?	7%
O=C(O)CCC(=O)Nc1ccc(C(=O)OC2CCCCC2)cc1	-15%	2%	-4%	13µM*	-7%	0%
O=S(=O)(c1cccc(Cl)c1)N1CCC(c2nc3ccccc3[nH]2)CC1	/	/	3%	-1%	-1%	-6%
CCOC(=O)C(=CN=C(N)Nc1nc2ccccc2o1)C(=O)OCC	/	2%	?	-2%	?	?
COc1ccc(NC(=O)c2cc(NC(=O)C3CCCCC3C(=O)O)ccc2N2CCOCC2)cc1 (stereo unspecified)	/	/	-6%	1%	-4%	2%
CC(=O)O[C@H]1C[C@H]2CC[C@@H]3[C@H]4C[C@@H]([N+]5(C)CCCCC5)[C@@H](OC(C)=O)[C@]4(C)CC[C@@H]3[C@@]2(C)C[C@@H]1[N+]1(C)CCCCC1	/	0%	/	/	/	/
CCOC(=O)C1=C(Cc2ccc(OC)cc2)C(=O)c2ccccc2C1=O	-26%	14%	-14%	11µM*	1%	28%
N#C/C(=C\c1ccc2c(c1)OCCO2)C(=O)Nc1nccs1	/	/	2%	0.6µM*	1%	10%
CCc1ccc(/C=N/NC(=O)Cc2cccn2C)cc1	/	/	?	24µM*	?	15%
CN(C)c1ccc(-c2cc(O)c3ncccc3c2)cc1	/	/	-7%	15µM*	-2%	16µM*
Cc1cc(C(F)(F)F)n(-c2nc(C(=O)NN)cs2)n1	-14%	-3%	-2%	2%	22%	0%
CS(=O)(=O)N1CCN(c2ccc(NC(=O)c3cccnc3Cl)cc2)CC1	20%	-7%	3%	-9%	?	7%
Cc1cccc(/C(N)=N/OC(=O)c2ccncc2)c1	/	/	1.1µM*	8.5µM*	4µM*	?
Cc1ccc(C(=O)COC(=O)COc2ccccc2[N+](=O)[O-])s1	/	/	0%	-17%	1%	0%
COCCN(C(=O)CCC(=O)Nc1cc(C)on1)C(C(=O)NC1CCCC1)c1ccccc1C (stereo unspecified)	/	-2%	-2%	2%	2%	1%
Cc1cc(C)n(-c2nc(C(=O)O)cs2)n1	9%	-1%	-3%	-15%	-2%	2%
Oc1ccc(Cl)cc1CNc1ccc(Br)cn1	/	4%	0%	19µM*	1%	?
Cc1ccc(NC(=O)CN2C(=O)CCc3ccccc32)cc1C	/	/	/	24µM*	/	/
C=CCc1c(C)nc(C)nc1N/N=C/c1ccc(N(C)C)cc1	-14%	-1%	-8%	-3%	-18%	-2%
O=c1[nH]c2ccccc2nc1C(F)(F)F	/	/	-2%	1%	3%	0%
Cc1ccc(OCC(=O)Nc2ccc3c(c2)OC(F)(F)O3)c([N+](=O)[O-])n1	-11%	0%	-5%	7%	-1%	1%
COC(=O)c1cccc(NC(=O)c2ccc3c(c2)C(=O)N(C(C)(C)C)C3=O)c1	/	/	?	2.7µM*	?	2%
